Records with an inconclusive call do not appear. Calls of active or inactive are those of the source. The call rests on the fitted dose curve; in most records, active means well fitted inhibition curve with a large enough effect; inconclusive means small, poorly fitted or top-dose-only effect; inactive means flat fitted curve, though single readings scatter.
Assays:
CRL-7250 = normal cell line; test: Cytotoxic Profiling of Annotated Libraries Using Quantitative High-Throughput Screening (AID 1296008); details: Five cell lines viability, CellTiter-Glo ATP luminescence, 48-72 h; max response: stronger effect = lower value; on max response: on the % scale 0 is the no-effect control and ±100 the full control effect
In short: (§1)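 Cells exposed to compounds for 48 or 72 hr at 37 degrees Celsius. Viability read as ATP-coupled luminescence with CellTiter-Glo after 10 min at room temperature.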

HEK293 = test: as above; details: Five cell lines viability, CellTiter-Glo ATP luminescence, 48-72 h; max response: stronger effect = lower value
In short: as §1

HaCat [1] = test: as above; details: Five cell lines viability, CellTiter-Glo ATP luminescence, 48-72 h; max response: stronger effect = lower value
In short: as §1

KB-3-1 = test: as above; details: Five cell lines viability, CellTiter-Glo ATP luminescence, 48-72 h; max response: stronger effect = lower value
In short: as §1

NIH3T3 = test: as above; details: Five cell lines viability, CellTiter-Glo ATP luminescence, 48-72 h; max response: stronger effect = lower value
In short: as §1

HACAT [2] = test: qHTS assay to identify novel small-molecules to repurpose for Merkel cell carcinoma treatment (AID 1296009); details: MCC and control cell lines, CellTiter-Glo viability, 72 h; at 44.8 µM (top of the series) unless noted
In short: (§2)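 CellTiter-Glo luminescence after 72 hr compound exposure at 37 degree celsius gave cell viability. Libraries NPC and MIPE were run as 8- and 11-point dose responses; RLUs normalized to DMSO (negative) and no-cell (cytotoxicity) controls.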

HEK293T = test: as above; details: MCC and control cell lines, CellTiter-Glo viability, 72 h; at 44.8 µM (top of the series) unless noted
In short: as §2

JCK = test: qHTS profiling for inhibitors of Plasmodium falciparum proliferation (AID 504749);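 further: 0% = DMSO vehicle and full inhibition = artemisinin control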; details: P. falciparum in erythrocytes, SYBR Green DNA, 72 h; series mostly up to 28.7 µM
In short: (§3)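 SYBR Green fluorescence (ex 485 nm, em 535 nm) reports parasite DNA after 72 h compound exposure of infected red cells at 0.3% parasitemia, 2.5% hematocrit; signal normalized to 0.29 uM artemisinin and vehicle wells.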

N140 = test: as above; details: P. falciparum in erythrocytes, SYBR Green DNA, 72 h; series mostly up to 28.7 µM
In short: as §3

P93_24 = test: as above; details: P. falciparum in erythrocytes, SYBR Green DNA, 72 h; series mostly up to 28.7 µM
In short: as §3

P94_40 = test: as above; details: P. falciparum in erythrocytes, SYBR Green DNA, 72 h; series mostly up to 28.7 µM
In short: as §3

PAD = test: as above; details: P. falciparum in erythrocytes, SYBR Green DNA, 72 h; series mostly up to 28.7 µM
In short: as §3

PC15 = test: as above; details: P. falciparum in erythrocytes, SYBR Green DNA, 72 h; series mostly up to 28.7 µM
In short: as §3

PC26 = test: as above; details: P. falciparum in erythrocytes, SYBR Green DNA, 72 h; series mostly up to 28.7 µM
In short: as §3

PC49 = test: as above; details: P. falciparum in erythrocytes, SYBR Green DNA, 72 h; series mostly up to 28.7 µM
In short: as §3

SC27B = test: as above; details: P. falciparum in erythrocytes, SYBR Green DNA, 72 h; series mostly up to 28.7 µM
In short: as §3

TAB109 = test: as above; details: P. falciparum in erythrocytes, SYBR Green DNA, 72 h; series mostly up to 28.7 µM
In short: as §3

TAB113 = test: as above; details: P. falciparum in erythrocytes, SYBR Green DNA, 72 h; series mostly up to 28.7 µM
In short: as §3

TAB165 = test: as above; details: P. falciparum in erythrocytes, SYBR Green DNA, 72 h; series mostly up to 28.7 µM
In short: as §3

W2 = test: as above; details: P. falciparum in erythrocytes, SYBR Green DNA, 72 h; series mostly up to 28.7 µM
In short: as §3

Measured: max response
Further: nearly all actives have a fitted effect of over 60% in size.

C=C1CCC2(C(=O)OC3OC(CO)C(O)C(O)C3O)CCC3(C)C(=CCC4C5(C)CCC(OC6OC(CO)C(OC7OC(C)C(O)C(O)C7O)C(OC7OCC(O)C(O)C7O)C6O)C(C)(C)C5CCC43C)C2C1 (configuration not stated)
inactive: CRL-7250 4.25% | HEK293 -4.7% | HaCat [1] | KB-3-1 3.47% | NIH3T3 -2.38% | HACAT [2] inactive [at 9.27 µM]

N=C(N)c1ccc2nc(-c3cc(CC(=O)NC(CC(=O)O)C(=O)O)cc(-c4cc(S(N)(=O)=O)ccc4O)c3O)[nH]c2c1 (configuration not stated)
inactive: CRL-7250 -1.88% | HEK293 1.8% | HaCat [1] | KB-3-1 | NIH3T3 -8.69% | HACAT [2]

CC1(C)CC[C@]2(C(=O)O[C@@H]3O[C@H](CO)[C@@H](O)[C@H](O)[C@H]3O)CC[C@]3(C)C(=CCC4[C@@]5(C)C[C@H](O)[C@H](O[C@@H]6O[C@H](C(=O)O)[C@@H](O)[C@H](O)[C@H]6O)[C@@](C)(CO)C5CC[C@]43C)C2C1 (some centres not stated)
inactive: CRL-7250 -4.26% | HEK293 1.87% | HaCat [1] | KB-3-1 -16.3% | NIH3T3 | HACAT [2] inactive [at 9.27 µM]

C=CC(C)(O)CC/C=C(\C)C1CC=C(C)C(=O)O1 (configuration not stated)
inactive: CRL-7250 | HEK293 -4.28% | HaCat [1] | KB-3-1 2.69% | NIH3T3 | HACAT [2]

CC(=O)OC1CC2(C)C(CCC(C)C23Cc2c(O)cc4c(c2O3)CNC4=O)C(C)(C)C1O (configuration not stated)
inactive: CRL-7250 -8.86% | HEK293 | HaCat [1] -6.41% | KB-3-1 | NIH3T3 -10.8% | HEK293T inactive [at 17.4 µM]

CC1CCC2(NC1)OC1C(O)C3C4CCC5CC(O[C@@H]6O[C@H](CO)[C@@H](O)[C@H](O)[C@H]6O[C@@H]6O[C@@H](C)[C@H](O)[C@@H](O)[C@H]6O)CCC5(C)C4CCC3(C)C1C2C (some centres not stated)
inactive: CRL-7250 -4.87% | HEK293 2.08% | HaCat [1] | KB-3-1 -0.386% | NIH3T3 | HACAT [2] inactive [at 17.4 µM]

CC1=C2CC(C)(C)CC2C(O)C2=C(C1)C(=O)OC2O (configuration not stated)
inactive: CRL-7250 | HEK293 4.01% | HaCat [1] | KB-3-1 | NIH3T3 -6.57% | HACAT [2]

COc1cc(/C=C/CO[C@@H]2O[C@H](CO)[C@@H](O)[C@H](O)[C@H]2O)cc(OC)c1O[C@@H]1O[C@H](CO)[C@@H](O)[C@H](O)[C@H]1O
inactive: CRL-7250 -7.94% | HEK293 -7.31% | HaCat [1] | KB-3-1 | NIH3T3 | HACAT [2] inactive [at 17.4 µM]

CCc1cccc2c3c([nH]c12)[C@@](CC)(CC(=O)O)OCC3
inactive: JCK | N140 | P93_24 | P94_40 | PAD | PC15 | PC26 | PC49 | SC27B | TAB109 | TAB113 | TAB165 | W2 | CRL-7250 0.605% | HEK293 3.28% | HaCat [1] | KB-3-1 | NIH3T3 1.91% | HACAT [2]

CC(C)=CCc1cc(O[C@@H]2O[C@H](CO[C@@H]3OC[C@](O)(CO)[C@H]3O)[C@@H](O)[C@H](O)[C@H]2O)ccc1O
inactive: CRL-7250 -4.68% | HEK293 1.91% | HaCat [1] | KB-3-1 | NIH3T3 | HACAT [2] inactive [at 17.4 µM]

COc1cc(/C=C/C(=O)O[C@H]2C[C@@H]3C(C(=O)O)=CO[C@@H](O[C@@H]4O[C@H](CO)[C@@H](O)[C@H](O)[C@H]4O)[C@@H]3[C@H]2C)ccc1O
inactive: CRL-7250 | HEK293 | HaCat [1] 3.27% | KB-3-1 | NIH3T3 1.34% | HEK293T inactive [at 17.4 µM]

C[C@@H]1C(=O)O[C@H]2[C@H]1CC[C@@]1(C)C(=O)C=C[C@@](C)(O)[C@H]21
inactive: CRL-7250 -5.99% | HEK293 | HaCat [1] -2.04% | KB-3-1 1.69% | NIH3T3 4.77% | HEK293T

C=C1CCC2[C@](C)(CO)CCC[C@@]2(C)[C@@H]1CCC1=CCOC1=O (some centres not stated)
inactive: CRL-7250 -10.5% | HEK293 -0.138% | HaCat [1] | KB-3-1 5.6% | NIH3T3 -5.66% | HACAT [2]

CC(=O)/C=C/[C@H]1[C@](C)(O)[C@@H](O)[C@H](O)C2C(C)(C)CCC[C@@]21C (some centres not stated)
inactive: CRL-7250 -11.3% | HEK293 -5.03% | HaCat [1] | KB-3-1 -3.39% | NIH3T3 | HACAT [2]

CCC(C)C(=O)OC[C@H]1O[C@H](O[C@H]2O[C@H](CO)[C@@H](O)[C@H](O)[C@H]2O)[C@H](O)[C@@H](O)[C@@H]1O (some centres not stated)
inactive: CRL-7250 | HEK293 0.11% | HaCat [1] | KB-3-1 6.74% | NIH3T3 | HACAT [2] inactive [at 17.4 µM]

C[C@@H]1[C@H]2[C@H](O[C@@H]3O[C@H](CO)[C@@H](O)[C@H](O)[C@H]3O)OC=C(C(=O)O)[C@H]2C[C@@H]1OC(=O)/C=C/c1ccc(O)cc1
inactive: CRL-7250 -1.73% | HEK293 | HaCat [1] -1.65% | KB-3-1 7.88% | NIH3T3 1.42% | HEK293T inactive [at 17.4 µM]

C=C1CC[C@H]2[C@@](C)(CCC(O)[C@@]2(C)CO)[C@@H]1/C=C/C(=C\C(=O)O)C(=O)O (some centres not stated)
inactive: CRL-7250 -1.65% | HEK293 -0.745% | HaCat [1] | KB-3-1 | NIH3T3 -1.97% | HACAT [2]

COc1cc(Cc2cnc(N)nc2N)c(C(C)C)cc1OC
inactive: CRL-7250 -4.26% | HEK293 | HaCat [1] -0.359% | KB-3-1 4.42% | NIH3T3 3.87% | HEK293T

CO[C@H]1c2cc(C(C)C)c(O)c(O)c2[C@@]23CCCC(C)(C)C2[C@@H]1OC3=O (some centres not stated)
inactive: CRL-7250 | HEK293 -7.48% | HaCat [1] | KB-3-1 | NIH3T3 | HACAT [2]

COC(=O)c1cc(OC)cc(OC)c1C(=O)c1c(OC)cc2c(c1O)C1CCC(O)C(C)(O2)O1 (configuration not stated)
inactive: CRL-7250 | HEK293 0.585% | HaCat [1] | KB-3-1 | NIH3T3 | HACAT [2] inactive [at 17.4 µM]

CCCC/C=C\CCCCCc1cc(=O)c2ccccc2n1C
inactive: CRL-7250 -5.2% | HEK293 -7.72% | HaCat [1] | KB-3-1 | NIH3T3 | HACAT [2]

C/C=C(\C)C1C(C)=CC2CCC(OS(=O)(=O)O)C(C)C2C1/C=C/C=C/C(=O)O (configuration not stated)
inactive: CRL-7250 | HEK293 | HaCat [1] -12.6% | KB-3-1 7.13% | NIH3T3 -0.702% | HEK293T inactive [at 17.4 µM]

C[C@@H](NC(=O)c1cc(C(=O)N[C@@H](Cc2ccccc2)[C@H](O)CNC2CC2)cc(N(C)S(C)(=O)=O)c1)c1ccccc1
inactive: CRL-7250 2.97% | HEK293 -6.18% | HaCat [1] | KB-3-1 -1.48% | NIH3T3 | HACAT [2]

O=C(O)c1ccncc1Nc1nn(CCN2CCC(F)(F)CC2)c2ccc(F)cc12
inactive: CRL-7250 -22.9% | HEK293 0.878% | HaCat [1] | KB-3-1 9.77% | NIH3T3 1.4% | HACAT [2]

Reference: PubChem BioAssay (NCATS)
